Assay outcomes from PubChem.
Compounds with a hit are over-represented: about 19% of the library has one in this group of screens.
LASV entry inh: qHTS for Inhibitors of binding or entry into cells for Lassa Virus; Lassa virus pseudotype entry inhibition, cell reporter; Potency, µM (titrated, usually from 37.9 µM), inactives show top-dose activity change, negative = inhibition, hits mostly inhibitors; 1.2% of 300,000 active; AID 540256, 2011; calls by dose curve; tested in HEK293 cells; further: potency means the concentration at half of the fitted maximal effect; on the % scale 0 is the no-effect control and ±100 the full control effect; nearly all actives have a fitted effect of over 50% in size
Cycloheximide cs: Cycloheximide Counterscreen for Small Molecule Inhibitors of Shiga Toxin; cell reporter, cycloheximide protein synthesis inhibition counterscreen; max response, %; 12% of 300,000 active; AID 2314, 2010; in the data active means max response mostly above about 13%, no sharp cut-off; inactive means mostly below about 14%; further: read at 38.3 µM for the half of the compounds with a filed dose; 0% is about no effect
Pf growth 48h: Primary qHTS for delayed death inhibitors of the malarial parasite plastid, 48 hour incubation. 5.9% of 310,000 active. P. falciparum luciferase growth in erythrocytes, 48 h. Potency, µM (top dose mostly 28.7 µM), for the others: at the top dose activity change, negative = inhibition, actives largely listed as inhibitors; further: potency means the concentration at half of the fitted maximal effect; on the % scale 0 is the no-effect control and ±100 the full control effect
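In quantitative HTS format, infected erythrocytes bearing luciferase-reporter parasites were treated for a single generation at 37 C. Luminescence after adding detection reagent served as the growth measure.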
Shiga toxin inh: A qHTS for Small Molecule Inhibitors of Shiga Toxin | Vero cells, Shiga toxin protein synthesis inhibition reporter | 9.2% of 290,000 active | inhibition, % at 38.7 µM; in the data active means inhibition mostly above about 28%, no sharp cut-off; inactive means mostly below about 43%; further: 0% is about no effect
Marburg entry inh: qHTS for inhibitors of binding or entry into cells for Marburg Virus. Marburg virus pseudotyped entry inhibition, cell reporter. Potency, µM (series often up to 37.8 µM), for the others: at the top dose activity change, negative = inhibition, usual class: inhibitors. 1.8% of 300,000 active; calls by dose curve; tested in HEK293 cells; further: potency means the concentration at half of the fitted maximal effect; on the % scale 0 is the no-effect control and ±100 the full control effect
Pf growth 96h: Primary qHTS for delayed death inhibitors of the malarial parasite plastid, 96 hour incubation. P. falciparum luciferase reporter growth, 96 h. Potency, µM (doses to about 28.7 µM), without a hit: at the highest dose activity change, negative = inhibition, most hits filed as inhibitors. 6.9% of 320,000 active. AID 504834, 2011; further: potency means the concentration at half of the fitted maximal effect; on the % scale 0 is the no-effect control and ±100 the full control effect
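Infected RBCs, 2% Hct / 0.05% parasitemia final; luciferase-reporter P. falciparum; cpd 96 h, 37 C, 5% CO2; luciferase detection reagent; luminescence.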
Numbers without * were called inactive; ? = inconclusive; . = not tested or not shown; + = active, no number; ! = a repeat was not active; [ ] = remark or other dose. Unless noted, the call rests on the fitted dose curve; in most records, active means well fitted inhibition curve with a large enough effect; inconclusive means small, poorly fitted or top-dose-only effect, or another doubt; inactive means no such curve, though single readings can be large or run the other way.

SMILES | LASV entry inh | Cycloheximide cs | Pf growth 48h | Shiga toxin inh | Marburg entry inh | Pf growth 96h
Cc1nc2c(C(=O)NCc3ccccc3)cnn2c(C)c1Cc1ccc(F)cc1 | -24.2%[46.1 µM] | . | . | . | . | .
Cc1ccccc1N(CC(=O)N/N=C/c1cc(C)n(-c2ccccc2C)c1C)S(C)(=O)=O | -15.8% | 5.4 | ? | 11.8 | -6.0% | .
CC(=O)N1N=C(c2ccccc2)CC1c1cccs1 (stereo unspecified) | -0.2%[46.1 µM] | 10.0 | 13.2% | -4.0 | 29.6%[46.1 µM] | 12.9%
Cc1sc2nc(-c3cccs3)oc(=O)c2c1C | . | 42.9* | -9.9%[0.00184 µM] | 136.5* | . | 13.0%
COc1ccccc1NC(=S)NNC(=O)c1ccc(Cl)cc1Cl | 10.1% | 31.0* | 264.9% | 51.3* | 2.7%[46.1 µM] | 452.7%
COc1ccc(S(=O)(=O)N2CCCCCC2)cc1C(=O)N(C)CC(=O)Nc1c(Cl)cccc1Cl | 10.8% | . | ? | . | -9.2% | -28.2%
O=C(CCc1nnc(COc2ccccc2)o1)NCc1ccc(Cl)s1 | -3.8%[46.1 µM] | 6.0 | 59.0% | 12.7 | 14.8%[46.1 µM] | 14.7µM*
CC1=C(C(=O)Nc2ccccc2)C(c2ccncc2)C(C#N)=C(SCC(=O)NC(C)C)N1 (stereo unspecified) | 19.3% | -2.4 | 10.4µM* | -2.7 | ? | 33.1%
Cc1c(Nc2ncnc3nc[nH]c23)c(=O)n(-c2ccccc2)n1C | -1.2% | -3.1 | -0.5% | -3.4 | -39.1% | 46.5%
COc1cc(C2Nc3cc(Cl)c(S(N)(=O)=O)cc3S(=O)(=O)N2)cc(OC)c1OC (stereo unspecified) | 11.3% | -5.5 | -5.6% | -4.0 | 17.7% | -14.8%
CCn1c(=O)c(C(=O)CN2CCCc3ccccc32)c(N)n(Cc2ccccc2)c1=O | ? | 5.5 | 9.28µM* | 27.5 | ? | 11.7µM*
O=c1c(Br)c(N2CCCC2)cnn1-c1ccccc1 | 7.2% | 47.2* | 123.1% | 80.8* | 6.3% | 34.4%
CCOC(=O)COc1ccc(C(c2c(C)[nH][nH]c2=O)c2c(C)[nH][nH]c2=O)cc1 | 14.0%[46.1 µM] | -3.3 | 4.3% | 4.9 | 3.7%[46.1 µM] | ?
COc1ccccc1C(=O)Nc1ccc(CN2CCCCC2)cc1 | 1.7% | 11.2* | -15.5% | 10.1 | 4.6% | 14.2%
CCC(C)n1c(SCC(=O)Nc2cc(C(C)(C)C)nn2-c2ccccc2)nc2ccccc2c1=O (stereo unspecified) | ? | -2.1 | 10.4µM* | 14.7 | -40.7% | 5.86µM*
O=C(CSCc1ccc([N+](=O)[O-])cc1)NC1CCCCCC1 | 14.4%[46.1 µM] | 10.2 | -11.2% | 4.3 | -16.8%[46.1 µM] | -2.0%
COc1ccc(NC(=O)CC2C(=O)N(Cc3ccccc3)C(=S)N2CCN2CCOCC2)cc1 (stereo unspecified) | -5.6% | -2.7 | ? | -11.9 | -27.7% | ?
O=C(/C=C/c1ccccc1Cl)Nc1ccncc1 | ? | 24.7* | 37.1% | 66.8* | 5.8% | 33.5%
N#CC(=C1C=CC(=NO)C(Cl)=C1)c1ccc(Cl)cc1 | ? | . | . | . | -21.4% | .
CN(C(=O)CCS(=O)(=O)c1ccc2c(c1)oc(=O)n2C)C1CCCCC1 | ? | -5.1 | 22.4% | -17.9 | 14.9%[46.1 µM] | 4.65µM*
CC(C)CCNC(=O)CCc1nnc(COc2ccccc2)o1 | 29.1% | 9.6 | -3.7% | -3.9 | 28.5%[46.1 µM] | ?
CC(=O)c1ccc(OCC(=O)Nc2cccc(S(=O)(=O)N3CCCC3)c2)cc1 | ? | . | ? | . | ? | 4.15µM*
Cc1ccn2c(NCc3ccccc3)c(-c3cccs3)nc2c1 | ? | 29.6* | ? | 55.5* | ? | -0.3%
COc1ccc(NC(=O)CSc2ccc(-c3ccccn3)nn2)cc1OC | ? | 0.3 | ? | -7.6 | ? | ?
Cc1nc(NC(=O)c2oc3ccccc3c2C)sc1C(=O)N(C)C | 3.6% | 40.1* | 274.1% | 52.3* | 7.5% | -25.5%
SMILES | LASV entry inh | Cycloheximide cs | Pf growth 48h | Shiga toxin inh | Marburg entry inh | Pf growth 96h
NS(=O)(=O)c1ccc(NC(=O)COC(=O)CCC2CCCC2)cc1 | -2.5%[46.1 µM] | 6.5 | -6.5% | 13.2 | 4.4%[46.1 µM] | -11.3%
Cc1ccc(C(=O)Nc2cccc(NC(=O)CN3CCCCC3)c2)cc1 | -12.7% | 13.9* | -5.5% | . | -14.9% | 1.0%
Cc1ccsc1/C=C(\C(=O)c1ccc(OC(C)C)cc1)c1nc2ccccc2o1 | ? | 122.1* | ? | + | ? | ?
CCOc1ccc(CNC(=O)c2ccc(Sc3ccc(C)cc3)c(NC(C)=O)c2)cc1OC | -0.9% | 3.5 | 13.7% | 12.5 | ? | 11.7µM*
O=C(O)CC1(CC(=O)Nc2ccc3ccccc3n2)CCCCC1 | -13.3% | 7.1 | -3.9% | -5.3 | 7.0%[46.1 µM] | ?
CCCn1c(CCNC(=O)c2cccs2)nc2ccccc21 | . | 0.4 | 2.8% | 17.4 | . | -21.8%
OC(CNCc1ccccc1)c1ccc(Cl)cc1 (stereo unspecified) | 18.7%[46.1 µM] | . | . | . | ? | .
CCN(C(=O)CCS(=O)(=O)c1ccc2c(c1)oc(=O)n2C)c1ccc(OC)cc1 | ? | -1.6 | -28.9% | -2.0 | -2.6%[46.1 µM] | 10.4µM*
Cc1nnc(NC(=O)c2oc3ccccc3c2C)s1 | 16.6%[46.1 µM] | 36.0* | 116.4% | 89.9* | -15.2%[46.1 µM] | 201.0%
COc1cc(SC)ccc1C(=O)Nc1ccc2ncccc2c1 | ? | 27.1* | 180.9% | 30.4* | ? | 107.0%
Cc1ccc(-c2nnn(C(C)C(=O)N3c4ccccc4CCc4ccccc43)n2)cc1 (stereo unspecified) | ? | 0.6 | ? | -1.2 | ? | 11.7µM*
Cc1ccc(C(=O)NCCN2C3=NC[C@H](Cc4ccc(O)cc4)N3C[C@H]2Cc2ccc(O)cc2)cc1Br | . | -5.6 | 4.15µM* | -10.3 | . | 2.94µM*
O=C(Nc1ccccc1)Nc1nnc(Cc2ccc(F)cc2)s1 | . | -2.2 | ? | -3.3 | . | 8.28µM*
Nc1nc(-c2ccccn2)nc(N)c1Cc1c(F)cccc1Cl | ? | 34.5* | 11.7µM* | 42.7 | ? | ?
CCN(C(=O)Cn1c(=O)oc2cc(S(=O)(=O)N3CCCC3)ccc21)c1ccc(OC)cc1 | . | -1.0 | ? | -5.7 | . | 0.3%
Oc1ccccc1N=Nc1nc(-c2ccccc2)c(-c2ccccc2)[nH]1 | 1.41µM* | -2.4 | . | 13.9 | 1µM* | 2.08µM*
O=C(c1cc(S(=O)(=O)Nc2ccccc2F)c(Cl)cc1Cl)N1CCN(CCO)CC1 | . | -7.3 | -3.2% | -6.8 | . | -3.7%
C=CCOC(=O)C1=C[C@H](c2csc3ccccc23)[C@@H](CCCO)[C@H](OCC)O1 | . | -2.2 | ? | -7.1 | . | ?
CCCSc1ccc(-c2nn(-c3ccccc3)cc2/C=C(/C#N)C(=O)N2CCOCC2)cc1 | ? | 16.3* | ? | -0.2 | 7.08µM* | ?
C=C1C(=O)O[C@H]2[C@H]1[C@H](OC(=O)CC(=O)O[C@@H]1C[C@@H](C)[C@@H]3C=CC(=O)[C@@]3(C)[C@H]3OC(=O)C(=C)[C@H]13)C[C@@H](C)[C@H]1C=CC(=O)[C@]12C | . | -2.0 | ? | 3.3 | . | ?
O=C(Nc1ccc2c(c1)OCO2)c1cc(-c2ccccc2Cl)on1 | ? | 23.9* | 182.1% | 89.5* | ? | ?
CCN(CC)CCn1c(NC(=O)c2ccc(C(F)(F)F)cc2)nc2ccccc21 | 4.6% | -3.1 | -7.9% | -9.7 | 2.1%[14.2 µM] | ?
FC(F)(F)c1nc2cc3nc4ccccc4[nH]c3cc2n1 | 0.3% | 38.6* | 16.9% | 68.7* | 5.0% | 73.0%
C/C(Cl)=C/Cc1c(C)[nH]c2c(ccc3ccccc32)c1=O | . | 2.1 | 0.185µM* | -3.2 | . | -32.4%
